Where “and” joins values, the source holds several entries; their conditions need not be identical. Identical values can stand only once. The campaign covered roughly 5,500 compounds. About 2,000 (36%) were called active. Another 18% or so got no clear call; they are omitted. No stated cut-off is given here; in the data, active means normalized growth mostly below about 0.91 (no sharp cut-off); inconclusive means no clear call, values can overlap the other calls; inactive means mostly above about 0.92. This is one part of the list.
Assay: chemical genetic growth profiling, strain panel (AID 1159580);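 further: tested at 20 µM; growth read once vehicle control cultures reached saturation at 30 °C; 1 = growth at the plate median or of vehicle wells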
Conditions: S. cerevisiae deletion strains, growth OD

Measured: normalized growth

NCC(=O)c1ccccc1
inactive: locus YAL013W, strain DEP1, stronger effect = lower value 1.02 | locus YAL021C, strain ccr4, stronger effect = lower value 1.02 | locus YAL026C, strain drs2, stronger effect = lower value 1.01 | locus YAL030W, strain snc1, stronger effect = lower value 1 | locus YBL061C, strain skt5, stronger effect = lower value 0.995 | locus YBR009C, strain hhf1, stronger effect = lower value 0.999 | locus YBR021W, strain FUR4, stronger effect = lower value 1.02 | locus YBR023C, strain chs3, stronger effect = lower value 1 | locus YBR171W, strain sec66, stronger effect = lower value 1 | locus YBR229C, strain ROT2, stronger effect = lower value 1.01 | locus YBR231C, strain swc5, stronger effect = lower value 0.998 | locus YBR279W, strain paf1, stronger effect = lower value 1.01 | locus YCL011C, strain gbp2, stronger effect = lower value 1.01 | locus YCL016C, strain dcc1, stronger effect = lower value 1 | locus YCL029C, strain bik1, stronger effect = lower value 0.998 | locus YCL061C, strain MRC1, stronger effect = lower value 0.996 | locus YCL069W, strain vba3, stronger effect = lower value 0.997 | locus YCR088W, strain abp1, stronger effect = lower value 1 | locus YDL005C, strain med2, stronger effect = lower value 0.984 | locus YDL035C, strain GPR1, stronger effect = lower value 1.02 | locus YDL040C, strain nat1, stronger effect = lower value 1 | locus YDL074C, strain BRE1, stronger effect = lower value 1.06 | locus YDL101C, strain DUN1, stronger effect = lower value 1.02 | locus YDL134C, strain PPH21, stronger effect = lower value 1.02 | locus YDL185W, strain tfp1, stronger effect = lower value 0.996 | locus YDL192W, strain arf1, stronger effect = lower value 0.997 | locus YDR001C, strain nth1, stronger effect = lower value 1.01 | locus YDR069C, strain doa4, stronger effect = lower value 1.02 | locus YDR101C, strain arx1, stronger effect = lower value 0.983 | locus YDR137W, strain rgp1, stronger effect = lower value 1.01 | locus YDR150W, strain NUM1, stronger effect = lower value 1.03 | locus YDR159W, strain sac3, stronger effect = lower value 0.993 | locus YDR162C, strain NBP2, stronger effect = lower value 1.04 | locus YDR195W, strain ref2 0.976 | locus YDR297W, strain sur2, stronger effect = lower value 0.989 | locus YDR318W, strain mcm21, stronger effect = lower value 0.982 | locus YDR334W, strain swr1, stronger effect = lower value 0.999 | locus YDR335W, strain msn5, stronger effect = lower value 1.01 | locus YDR388W, stronger effect = lower value 0.991 | locus YDR392W, strain spt3, stronger effect = lower value 1.02 | locus YDR502C, strain sam2, stronger effect = lower value 0.988 | locus YEL003W, strain gim4, stronger effect = lower value 1 | locus YEL037C, strain rad23, stronger effect = lower value 1 | locus YEL061C, strain CIN8 (second series), stronger effect = lower value 1.02 | locus YEL061C, strain CIN8, stronger effect = lower value 1.01 | locus YER015W, strain faa2, stronger effect = lower value 1 | locus YER016W, strain bim1, stronger effect = lower value 0.987 | locus YER110C, stronger effect = lower value 0.996 | locus YER111C, strain swi4, stronger effect = lower value 0.992 | locus YER155C, strain BEM2 (second series), stronger effect = lower value 1 | locus YER155C, strain BEM2, stronger effect = lower value 1.01 | locus YER167W, strain BCK2, stronger effect = lower value 1.02 | locus YFR010W, strain ubp6, stronger effect = lower value 0.999 | locus YGL078C, strain dbp3, stronger effect = lower value 0.994 | locus YGL086W, strain mad1, stronger effect = lower value 1 | locus YGL167C, strain pmr1, stronger effect = lower value 0.997 | locus YGL173C, strain kem1, stronger effect = lower value 0.998 | locus YGL227W, strain vid30, stronger effect = lower value 1.01 | locus YGL240W, strain doc1, stronger effect = lower value 1.02 | locus YGL248W, strain PDE1, stronger effect = lower value 1.02 | locus YGL253W, strain hxk2, stronger effect = lower value 1.02 | locus YGR078C, strain PAC10, stronger effect = lower value 1.02 | locus YGR135W, strain pre9, stronger effect = lower value 0.994 | locus YGR229C, strain SMI1, stronger effect = lower value 1.03 | locus YGR252W, strain gcn5, stronger effect = lower value 0.964 | locus YHR013C, strain ard1, stronger effect = lower value 0.979 | locus YHR027C, strain rpn1, stronger effect = lower value 1.02 | locus YHR030C, strain SLT2, stronger effect = lower value 1.01 and 1.02 | locus YHR079C, strain IRE1 (second series), stronger effect = lower value 0.996 | locus YHR079C, strain IRE1, stronger effect = lower value 1.03 | locus YHR094C, strain hxt1, stronger effect = lower value 0.988 | locus YHR129C, strain ARP1, stronger effect = lower value 1.01 | locus YHR142W, strain chs7, stronger effect = lower value 1.01 | locus YHR200W, strain rpn10, stronger effect = lower value 0.988 | locus YIL066C, strain RNR3, stronger effect = lower value 1.02 | locus YIL073C, strain SPO22, stronger effect = lower value 0.951 | locus YIL125W, strain kgd1, stronger effect = lower value 1 | locus YIR030C, strain dcg1, stronger effect = lower value 0.992 | locus YJL092W, strain hpr5, stronger effect = lower value 1 | locus YJL095W, strain BCK1 (second series), stronger effect = lower value 0.999 | locus YJL095W, strain BCK1, stronger effect = lower value 1.05 and 1.03 | locus YJL115W, strain asf1, stronger effect = lower value 1 | locus YJL129C, strain trk1, stronger effect = lower value 1 | locus YJL134W, strain LCB3, stronger effect = lower value 1.01 | locus YJL154C, strain vps35, stronger effect = lower value 1 | locus YJL164C, strain tpk1, stronger effect = lower value 0.996 | locus YJL166W, strain qcr8, stronger effect = lower value 1.02 | locus YJL168C, strain set2, stronger effect = lower value 0.994 | locus YJL187C, strain SWE1 (second series), stronger effect = lower value 1.02 | locus YJR043C, strain POL32, stronger effect = lower value 1 | locus YJR066W, strain TOR1, stronger effect = lower value 0.997
